From PubChem
Shown are actives, neighbours in structure and some others; about 4.3% of the full set was active somewhere.
MITF act – increases MITF-driven TRPM1 promoter luciferase signal; SK-MEL-5 TRPM1-promoter luciferase, 24 h; % of positive control, neutral wells = 0; activation, % at 12.5 µM; 0.75% of 300,000 active; AID 588334;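 active = mean activation of at least 80% with every replicate also reaching 80%; inconclusive = mean reaches 80% but some replicate falls short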
esBAF inh – inhibitors of esBAF chromatin remodeling in mouse ES cells | Bmi1-luciferase knock-in reporter, 24 h; 100% = twice the neutral-well signal | reporter increase, % at 12.5 µM | 2% of 350,000 active; in the data active = activation above about 40%; inconclusive = no clear call, values can overlap the other calls;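 also: a rise in the Bmi1 reporter signal indicates esBAF inhibition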
MLL AF4-AF9 inh – blocks AF4 peptide binding to human AF9; inhibition, % at 10 µM; P42568; AlphaScreen, biotin-AF4 peptide binding to FLAG-AF9; AID 651704; 0.47% of 350,000 active;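 active = every replicate reaching a set inhibition limit, whatever the replicate mean, cut at about 25% in these data; inconclusive = mean inhibition reaches that limit but some replicates miss it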
Wnt act – Wnt/beta-catenin pathway activation | Wnt/beta-catenin reporter cell assay, activator, plate reader | activation, % at 9.35 µM | 1.2% of 300,000 active | AID 743398; in the data active = activation above about 30%, passing the limit was not always enough; inconclusive = no clear call, values can overlap the other calls
FGF22 binding – binders of recombinant human FGF22 by thermal shift | activity (Tm shift, normalised), % at 9.99 µM | Q9HCT0 | 1.5% of 340,000 active | SYPRO orange fluorescence; percent of sucrose octasulfate shift, DMSO zero | AID 651658;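 active = mean Tm shift, scaled 0 neutral to 100 positive control, at about 1.3% or above, every replicate too, limit read from the data; inconclusive = no clear call, values can overlap the other calls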
Target sequence (Q9HCT0 whole entry, looked up): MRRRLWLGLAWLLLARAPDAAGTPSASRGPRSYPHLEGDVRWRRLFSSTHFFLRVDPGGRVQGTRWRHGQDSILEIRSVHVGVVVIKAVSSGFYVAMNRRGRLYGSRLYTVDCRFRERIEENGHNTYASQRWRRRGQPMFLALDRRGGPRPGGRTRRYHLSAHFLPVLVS
SMARCA2 act – activators of SMARCA2 function | MG213 cells, MMTV-luciferase reporter, dexamethasone, overnight | activation, % at 9.1 µM | 1% of 370,000 active | AID 652017; in the data active = activation above about 7.8%
Each line names hits and unclear results; the compound was inactive in the other large screens.

O=C(COc1ccccc1[N+](=O)[O-])Nc1ccc(Br)cc1	Wnt act 48.3 (no result: esBAF inh)
Cc1ccccc1OCCCn1c(=O)sc2ccccc21	esBAF inh 54.3 (no result: MLL AF4-AF9 inh, Wnt act, FGF22 binding)
CC(C)N(C(=S)NC1CC2CCC1C2)c1ccccc1 (stereo unspecified)	FGF22 binding 43.8
C[C@@H]1CN([C@@H](C)CO)C(=O)Cc2cc(NS(=O)(=O)c3ccc(Cl)cc3)ccc2O[C@@H]1CN(C)S(=O)(=O)c1ccc(Cl)cc1	none (no result: MITF act, Wnt act, SMARCA2 act)
O=C(CNc1cccc(F)c1)N1CCc2ccccc2C1	MITF act inconclusive, esBAF inh 51, Wnt act 36
O=C(O)c1cccc([N+](=O)[O-])c1C(=O)Nc1nc2ccccc2s1	FGF22 binding 43 (no result: esBAF inh)
Cc1nn(-c2ccccn2)c2c1C(=O)CC(C)(C)C2N=[N+]=[N-] (stereo unspecified)	FGF22 binding 42.9
c1csc(-c2noc(COc3ccc4c(c3)CCCC4)n2)c1	MITF act 140, Wnt act 36 (no result: MLL AF4-AF9 inh, FGF22 binding)
C[C@H](CO)N1C[C@H](C)[C@@H](CN(C)C(=O)Nc2cccc3ccccc23)Oc2ccc(NC(=O)Nc3ccc(F)cc3)cc2C1=O	none (no result: MITF act, Wnt act, SMARCA2 act)
O=C(OC12CCCN(C1)/C(=C/c1ccccc1)C2)c1cccc(F)c1 (stereo unspecified)	none (no result: MITF act, esBAF inh, MLL AF4-AF9 inh, Wnt act, FGF22 binding)
COc1ccc(-n2c(SCC(=O)NCc3ccco3)nc3sc4c(c3c2=O)CCN(C)C4)cc1	none
Nc1ccc(C(=O)OCc2nc3c(ccc4ccccc43)[nH]2)cc1	esBAF inh 79 (no result: MLL AF4-AF9 inh, FGF22 binding)
CCS(=O)(=O)N1Cc2ccccc2CC1C(=O)N(C)CC(=O)Nc1cccc(F)c1 (stereo unspecified)	esBAF inh 47
NNC(=O)c1ccc(Cn2cc(Cl)cn2)cc1	none (no result: MLL AF4-AF9 inh, Wnt act, FGF22 binding)
CO[C@H]1CN(C)C(=O)c2cc(NC(=O)Nc3ccccc3F)ccc2OC[C@H](C)N(C(C)=O)C[C@@H]1C	none (no result: MITF act, Wnt act, SMARCA2 act)
COCC(=O)N1C[C@H]2[C@@H](c3ccccc31)[C@@H](CO)N2C(=O)c1ccncc1	none (no result: MITF act, Wnt act, SMARCA2 act)
N#CCC(=O)N/N=C/c1ccc(OCc2ccccc2)cc1	FGF22 binding 43
CCOc1cc(C2C3=C(CC(C)(C)CC3=O)N(CCCOC)C3=C2C(=O)CC(C)(C)C3)ccc1OC	MLL AF4-AF9 inh 29.0
O=C(Cc1ccc(Cl)cc1)N1CCc2ccccc2C1	esBAF inh 46, Wnt act inconclusive (no result: MITF act)
COc1cc(C)c2sc3ccccc3c(=O)c2c1NCCN(C)C	MLL AF4-AF9 inh 45 (no result: MITF act)
Cc1cc(C)c(O)c(-c2cc(C(=O)Nc3cccnc3)[nH]n2)c1	none (no result: esBAF inh)
c1csc(-c2nc3ccccc3s2)c1	esBAF inh 47
N#C/C(=C(/O)c1cccc(F)c1)c1nc2ccccc2s1	Wnt act 34 (no result: esBAF inh)
N#C/C(=C(/O)c1ccco1)c1nc2ccccc2s1	esBAF inh 58
CC(=O)Nc1nc(C(=O)O)cs1	FGF22 binding 42.9
O=c1[nH]c(=O)n([C@H]2C[C@H](O)[C@@H](CO)O2)cc1Br	Wnt act 46 (no result: MLL AF4-AF9 inh)
O=C(NC(=S)Nc1ccc([N+](=O)[O-])cc1O)C1CCCCC1	none (no result: esBAF inh)
O=C(c1cc(COc2cccc3cccnc23)on1)N1CCC[C@H]1CO	MLL AF4-AF9 inh 40.6 (no result: MITF act)
Cc1cc(Br)ccc1OCC(=O)NC1CCCC1	esBAF inh 52
C[C@H](CO)N1C[C@H](C)[C@@H](CN(C)Cc2ccc(C(=O)O)cc2)Oc2ccc(NS(C)(=O)=O)cc2CC1=O	none (no result: MITF act, Wnt act, SMARCA2 act)
CON(C)C(=O)/C=C/c1ccc([B-](F)(F)F)cc1	esBAF inh 47.0
O=C(C[C@H]1CC[C@H](NC(=O)CN2CCOCC2)[C@H](CO)O1)NCCc1ccncc1	none (no result: MITF act, Wnt act, SMARCA2 act)
COc1ccccc1S(=O)(=O)N[C@H]1C=C[C@@H](CC(=O)NCc2cc(F)cc(F)c2)O[C@@H]1CO	none (no result: MITF act, Wnt act, SMARCA2 act)
Nn1c(SCC(=O)Nc2nccs2)nnc1C1CC1	FGF22 binding 2.3
NC(=O)[C@@H]1CCCN1Cc1nc(-c2ccc(C(F)(F)F)cc2)no1	FGF22 binding 43.0 (no result: esBAF inh)
C[C@H](CO)N1C[C@H](C)[C@@H](CN(C)C(=O)NC2CCCCC2)OCCCC[C@H](C)Oc2ccc(NC(=O)c3ccccc3)cc2C1=O	none (no result: MITF act, MLL AF4-AF9 inh, Wnt act, SMARCA2 act)
COc1ccc(COCC23N=C4SCCCN4[C@H](c4ccccc4O2)[C@H]3CO[Si](C)(C)C(C)(C)C)cc1	none (no result: MITF act, esBAF inh, Wnt act, SMARCA2 act)
COc1cccc(CN2CC3(CCN(C(C)=O)CC3)c3c(n(C)c4cc(OC)ccc34)[C@H]2CO)c1	none (no result: MITF act, esBAF inh, Wnt act, SMARCA2 act)
O=C1C2C3C=CC(CC3)C2S(=O)(=O)C2C3C=CC(CC3)C12 (stereo unspecified)	FGF22 binding 44 (no result: MITF act)
